# Results published in PubChem BioAssay.
# A number with no mark means an inactive call. For some of these results: Entries with a potency or affinity are not part of this list. Some of the results follow. The source made the active and inactive calls.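 Rule for the calls, unless noted: active = earlier screen potentiator hit that boosts the TRPC4 ion channel at some dose, with a dose response; inactive = no potentiation, no dose response, or not a prior hit.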
# Columns and labels:
# [1] = system: TRPC4 beta (transient receptor potential cation channel C4), mouse; test: TRPC4 cation channel opening, retest – cell-based, Fluo4 calcium, HEK293 TRPC4beta/mu-opioid, duplicates, 10 µM, confirmation (AID 2426;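 active = fluorescence ratio normalized to control raised more than 50% in primary screen plus both repeat runs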); conditions: Fluo4 calcium fluorescence, at 10 µM; hits give high values
# [2] = system: transient receptor potential cation channel C4 beta (TRPC4), mouse; test: TRPC4 cation channel opening, second retest – cell-based, second round, Fluo4, HEK293 TRPC4beta/mu-opioid, 1 µM, confirmation (AID 2461;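 active = primary screen active and over 50% activation in each of two duplicate runs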); conditions: Fluo4 calcium fluorescence, at 1 µM; hits give high values
# [3] = system: TRPC4 (transient receptor potential cation channel C4 beta), mouse; test: potentiation of DAMGO EC20 TRPC4 response – cell-based, second round, Fluo-4, HEK293 TRPC4beta/mu-opioid, 1 µM, confirmation (AID 2554;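 active = primary screen hit whose fluorescence ratio, in both repeats, exceeds the weak agonist control mean by 3 SD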); conditions: DAMGO EC20, Fluo-4 calcium flux, at 1 µM; hits give high values
# [4] = system: TRPC4 beta (transient receptor potential cation channel C4), mouse; test: potentiation of DAMGO EC20 TRPC4 response – cell-based, Fluo-4, HEK293 TRPC4beta/mu-opioid, confirmation (AID 2555;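 active = primary screen hit whose calcium fluorescence ratio, in both repeats, exceeds the weak agonist control mean by 3 SD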); conditions: DAMGO EC20, Fluo-4 calcium flux, at 10 µM; hits give high values
# [5] = biological target: Short transient receptor potential channel 4 (Mus musculus) (UniProt Q9QUQ5); test: blockers of DAMGO-evoked TRPC4 calcium flux – cell-based, Fluo4, HEK293 TRPC4beta/mu-opioid, confirmation (AID 2636;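 active = calcium signal cut by more than 3 SD below the full-agonist control yet still positive, in both repeats and the earlier primary screen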); conditions: at 10 µM; hits give high values
# Short transient receptor potential channel 4 (Mus musculus), sequence (Q9QUQ5 whole entry, looked up): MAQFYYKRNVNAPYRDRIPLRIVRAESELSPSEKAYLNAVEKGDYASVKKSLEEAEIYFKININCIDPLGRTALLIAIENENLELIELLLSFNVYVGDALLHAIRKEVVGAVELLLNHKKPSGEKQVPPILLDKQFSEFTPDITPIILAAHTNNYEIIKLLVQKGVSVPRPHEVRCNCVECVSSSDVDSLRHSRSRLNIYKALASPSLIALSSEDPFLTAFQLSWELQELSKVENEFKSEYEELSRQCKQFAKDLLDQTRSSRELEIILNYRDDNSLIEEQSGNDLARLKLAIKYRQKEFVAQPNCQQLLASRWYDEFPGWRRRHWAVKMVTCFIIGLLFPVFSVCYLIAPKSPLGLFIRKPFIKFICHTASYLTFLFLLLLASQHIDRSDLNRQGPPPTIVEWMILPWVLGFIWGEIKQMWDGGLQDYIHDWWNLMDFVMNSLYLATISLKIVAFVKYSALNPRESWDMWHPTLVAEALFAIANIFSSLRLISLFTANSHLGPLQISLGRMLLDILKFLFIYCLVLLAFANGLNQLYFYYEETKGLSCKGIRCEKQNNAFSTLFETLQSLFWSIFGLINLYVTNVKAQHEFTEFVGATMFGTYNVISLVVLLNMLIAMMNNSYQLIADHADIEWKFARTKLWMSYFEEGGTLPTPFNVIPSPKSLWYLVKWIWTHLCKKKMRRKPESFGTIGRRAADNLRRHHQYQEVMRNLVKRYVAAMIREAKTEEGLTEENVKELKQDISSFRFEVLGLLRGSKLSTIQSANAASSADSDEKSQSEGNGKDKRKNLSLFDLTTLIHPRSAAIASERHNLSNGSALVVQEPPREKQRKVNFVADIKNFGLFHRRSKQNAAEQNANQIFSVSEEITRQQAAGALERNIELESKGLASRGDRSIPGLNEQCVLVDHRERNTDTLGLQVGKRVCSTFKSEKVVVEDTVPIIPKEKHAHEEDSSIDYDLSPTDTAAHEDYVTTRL
# [6] = biological target: Short transient receptor potential channel 4 (Mus musculus) (UniProt Q9QUQ5); test: blockers of DAMGO-evoked TRPC4 calcium flux – cell-based, second round, Fluo4, HEK293 TRPC4beta/mu-opioid, 1 µM, confirmation (AID 2637;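 active = calcium signal ratio cut to more than 3 SD under the fully stimulated control mean yet still positive, in both repeats and the primary screen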); conditions: at 1 µM; hits give high values
# [7] = biological target: Short transient receptor potential channel 4 (Mus musculus) (UniProt Q9QUQ5); test: calcium entry via TRPC4 opening agents – cell-based, HEK293 TRPC4/mu-opioid, Fluo-4 calcium, dose response (AID 434937;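 active = primary screen activator hit with a dose response curve and TRPC4 channel activation at any tested dose; inactive = no activation, no dose response, or not a primary hit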)
# [8] = biological target: Short transient receptor potential channel 4 (Mus musculus) (UniProt Q9QUQ5); test: potentiation of DAMGO-evoked TRPC4 calcium signal – cell-based, HEK293 TRPC4/mu-opioid, Fluo-4 calcium, EC20 DAMGO, dose response (AID 434941);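 note: calcium entry triggered by an EC20 dose of DAMGO at the co-expressed mu-opioid receptor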
# [9] = biological target: Short transient receptor potential channel 4 (Mus musculus) (UniProt Q9QUQ5); test: block of DAMGO-driven TRPC4 calcium entry – cell-based, HEK293 TRPC4/mu-opioid, Fluo-4 calcium, dose response (AID 434942;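 active = primary screen inhibitor hit that blocks the TRPC4 channel at some tested dose, yielding a dose curve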)
# [10] = biological target: Short transient receptor potential channel 6 (Mus musculus) (UniProt Q61143); test: TRPC6 blockade by TRPC4 inhibitor hits – cell-based, HEK293, membrane potential dye, duplicate, selectivity assay for TRPC4 inhibitor project, confirmation (AID 434948;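 active = active in primary screen and both duplicates, each dropping signal beyond three positive-control SD with fluorescence still positive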); conditions: HEK293 TRPC6, membrane potential dye fluorescence, at 10 µM, stimulated with maximal-effect acetylcholine; hits give high values
# Short transient receptor potential channel 6 (Mus musculus), sequence (Q61143 whole entry, looked up): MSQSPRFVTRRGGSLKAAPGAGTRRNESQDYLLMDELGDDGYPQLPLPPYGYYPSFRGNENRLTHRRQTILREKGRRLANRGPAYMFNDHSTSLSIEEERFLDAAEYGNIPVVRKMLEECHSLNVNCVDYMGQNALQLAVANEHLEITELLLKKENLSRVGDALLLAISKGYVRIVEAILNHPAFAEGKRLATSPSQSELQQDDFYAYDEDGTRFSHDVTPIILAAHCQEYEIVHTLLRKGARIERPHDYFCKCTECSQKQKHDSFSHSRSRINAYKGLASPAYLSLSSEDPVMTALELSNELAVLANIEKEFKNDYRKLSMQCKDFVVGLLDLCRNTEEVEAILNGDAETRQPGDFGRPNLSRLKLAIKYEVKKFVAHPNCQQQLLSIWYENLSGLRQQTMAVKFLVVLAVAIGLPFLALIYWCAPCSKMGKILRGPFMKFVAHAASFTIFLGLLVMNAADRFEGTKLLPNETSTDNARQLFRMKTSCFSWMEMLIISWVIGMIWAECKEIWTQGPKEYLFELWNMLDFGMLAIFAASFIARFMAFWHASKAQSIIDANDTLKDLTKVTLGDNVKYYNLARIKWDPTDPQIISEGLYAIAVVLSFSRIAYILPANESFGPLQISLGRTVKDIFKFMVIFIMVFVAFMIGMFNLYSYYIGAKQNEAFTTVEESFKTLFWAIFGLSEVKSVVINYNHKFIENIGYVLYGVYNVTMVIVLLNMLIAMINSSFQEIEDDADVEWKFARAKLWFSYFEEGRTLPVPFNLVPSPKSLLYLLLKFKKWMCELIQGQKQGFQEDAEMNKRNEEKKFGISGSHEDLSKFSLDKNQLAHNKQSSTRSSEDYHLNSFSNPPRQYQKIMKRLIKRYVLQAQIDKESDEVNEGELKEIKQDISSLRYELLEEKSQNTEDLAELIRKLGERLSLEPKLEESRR
# [11] = biological target: Short transient receptor potential channel 6 (Mus musculus) (UniProt Q61143); test: TRPC6 opening by TRPC4 activator hits – cell-based, HEK293, membrane potential dye, duplicate, selectivity assay for TRPC4 activator project, confirmation (AID 434950;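 active = membrane potential signal rise above negative control mean plus 3 SD in both duplicates, also active in the earlier TRPC4 screen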;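 for activation: 0% = buffer only wells and 100% = acetylcholine maximal-effect wells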); conditions: HEK293 TRPC6, membrane potential fluorescence, at 10 µM; activation: hits give high values; outcome: activation
# [12] = biological target: Short transient receptor potential channel 6 (Mus musculus) (UniProt Q61143); test: positive modulators of mouse TRPC6 channel – HEK293 cells, membrane potential dye, duplicate, selectivity assay for TRPC4 potentiator project, confirmation (AID 434952;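 active = compound raising the membrane signal above positive-control mean plus 3 SD in both repeats, and a primary screen hit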); conditions: HEK293 TRPC6, membrane potential dye fluorescence, at 10 µM, maximal acetylcholine added after compound; hits give high values
# [13] = biological target: Short transient receptor potential channel 4 (Mus musculus) (UniProt Q9QUQ5); test: calcium flux activators in TRPC4/5HT1a cells, counter-screen for TRPC4 activator project, cell-based, second counter screen, HEK293 TRPC4/5HT1a, Fluo-4 (AID 434977;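 active = calcium signal rise above buffer-control mean plus 5 SD in both duplicates, and also a hit in the primary screen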); conditions: Fluo-4 calcium flux, at 10 µM; hits give high values
# [14] = serotonin-gated TRPC4 signal block – cell-based, second counter screen, HEK293 TRPC4/5HT1a, Fluo-4, counter-screen for TRPC4 inhibitor project, confirmation (AID 434978;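 active = primary screen active whose calcium signal fell more than 3 SD beyond the full-serotonin control mean in both duplicate plates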;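 note: serotonin given first at submaximal then at maximal dose after compound preincubation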); conditions: Fluo-4 calcium flux, at 10 µM, serotonin added to trigger calcium flux; hits give high values
# [15] = system: TRPC4 (mouse), co-expressed with 5HT1a in HEK293; test: enhancement of serotonin-evoked TRPC4 response – cell-based, second counter screen, HEK293 TRPC4/5HT1a, Fluo-4, counter-screen for TRPC4 potentiator project, confirmation (AID 434979;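 active = signal rise over 3 SD above mean of control wells given weak agonist, in both repeats and first screen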); conditions: Fluo-4 calcium flux, at 10 µM, serotonin added at its EC20 dose; hits give high values
# [16] = nonspecific calcium rise without TRPC4 – cell-based, HEK293 mu-opioid receptor line, counter-screen for TRPC4 activator project, confirmation (AID 449723;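 active = hit in primary screen, with calcium signal over 5 SD above buffer well mean in both duplicates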;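 note: counter screen cells carry the mu-opioid receptor alone and lack TRPC4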); conditions: HEK293 mu-opioid cells, Fluo-4 calcium fluorescence, at 10 µM; hits give high values
# [17] = nonspecific potentiation of DAMGO calcium response – cell-based, HEK293 mu-opioid receptor line, counter-screen for TRPC4 allosteric potentiator project, confirmation (AID 449724;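 active = calcium signal rise more than 3 SD above the low-dose agonist control mean, in both duplicate plates and the primary screen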); conditions: HEK293 mu-opioid receptor cells, Fluo-4 calcium flux, at 10 µM, compound added before EC20 DAMGO stimulus; hits give high values
# [18] = parental CHO-K1 cell activation, no KCNQ2 – FluxOR thallium flux, duplicate, counter-screen for KCNQ2 potentiator project, confirmation (AID 2282;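 active = signal rise of at least 3 SD above the untreated control mean, in both duplicate wells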;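 note: counter screen of KCNQ2 potentiator hits so any rise reflects channel-independent effects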); conditions: parental CHO-K1 cells, FluxOR thallium flux fluorescence; at 10 µM; hits give high values; zero = vehicle mean+3SD, 100% = vehicle-minus-blank window
# [19] = biological target: Potassium voltage-gated channel subfamily KQT member 1 (Homo sapiens) (UniProt P51787); test: KCNQ1 activation in stable CHO cells – cell-based, FluxOR thallium flux, selectivity assay for KCNQ2 potentiator project, confirmation (AID 2283;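 active = fluorescence ratio rise of at least 3 SD of vehicle wells above their mean, in both replicate wells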;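 note: 0% = vehicle mean plus 3 SD and 100% = vehicle minus unstimulated blank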); conditions: FluxOR thallium flux fluorescence, at 10 µM, hits give high values, beyond 3SD, as % of vehicle-control signal
# Potassium voltage-gated channel subfamily KQT member 1 (Homo sapiens), sequence (P51787 whole entry, looked up): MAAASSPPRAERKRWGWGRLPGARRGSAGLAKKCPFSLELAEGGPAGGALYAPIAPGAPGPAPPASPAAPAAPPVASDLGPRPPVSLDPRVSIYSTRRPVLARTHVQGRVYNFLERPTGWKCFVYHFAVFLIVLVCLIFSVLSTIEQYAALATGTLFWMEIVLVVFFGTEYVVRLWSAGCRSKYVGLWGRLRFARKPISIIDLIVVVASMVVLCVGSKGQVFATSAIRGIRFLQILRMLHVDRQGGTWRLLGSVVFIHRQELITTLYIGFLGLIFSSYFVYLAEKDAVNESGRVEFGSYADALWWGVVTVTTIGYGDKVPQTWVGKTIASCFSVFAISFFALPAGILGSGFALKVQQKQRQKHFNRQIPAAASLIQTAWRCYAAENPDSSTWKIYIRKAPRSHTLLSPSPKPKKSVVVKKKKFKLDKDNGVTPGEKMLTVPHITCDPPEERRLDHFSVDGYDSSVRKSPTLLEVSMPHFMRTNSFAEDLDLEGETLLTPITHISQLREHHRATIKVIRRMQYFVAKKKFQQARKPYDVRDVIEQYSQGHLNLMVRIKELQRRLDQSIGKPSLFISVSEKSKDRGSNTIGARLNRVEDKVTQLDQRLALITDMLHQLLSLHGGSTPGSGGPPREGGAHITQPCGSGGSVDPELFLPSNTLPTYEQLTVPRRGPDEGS
# [20] = biological target: Potassium voltage-gated channel subfamily KQT member 2 (Rattus norvegicus) (UniProt O88943); test: KCNQ2 potassium channel activity enhancers – cell-based, CHO, FluxOR thallium flux, duplicate, confirmation (AID 2287;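 active = fluorescence ratio rising 3 SD or more over the vehicle control mean in both replicates, plus primary screen hit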;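 note: peak minus minimum thallium fluorescence divided by baseline after K/Tl stimulus; 0% = vehicle mean plus 3 SD and 100% = vehicle minus unstimulated blank difference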); conditions: CHO-KCNQ2 cells, FluxOR thallium flux fluorescence; at 10 µM; hits give high values
# Potassium voltage-gated channel subfamily KQT member 2 (Rattus norvegicus), sequence (O88943 whole entry, looked up): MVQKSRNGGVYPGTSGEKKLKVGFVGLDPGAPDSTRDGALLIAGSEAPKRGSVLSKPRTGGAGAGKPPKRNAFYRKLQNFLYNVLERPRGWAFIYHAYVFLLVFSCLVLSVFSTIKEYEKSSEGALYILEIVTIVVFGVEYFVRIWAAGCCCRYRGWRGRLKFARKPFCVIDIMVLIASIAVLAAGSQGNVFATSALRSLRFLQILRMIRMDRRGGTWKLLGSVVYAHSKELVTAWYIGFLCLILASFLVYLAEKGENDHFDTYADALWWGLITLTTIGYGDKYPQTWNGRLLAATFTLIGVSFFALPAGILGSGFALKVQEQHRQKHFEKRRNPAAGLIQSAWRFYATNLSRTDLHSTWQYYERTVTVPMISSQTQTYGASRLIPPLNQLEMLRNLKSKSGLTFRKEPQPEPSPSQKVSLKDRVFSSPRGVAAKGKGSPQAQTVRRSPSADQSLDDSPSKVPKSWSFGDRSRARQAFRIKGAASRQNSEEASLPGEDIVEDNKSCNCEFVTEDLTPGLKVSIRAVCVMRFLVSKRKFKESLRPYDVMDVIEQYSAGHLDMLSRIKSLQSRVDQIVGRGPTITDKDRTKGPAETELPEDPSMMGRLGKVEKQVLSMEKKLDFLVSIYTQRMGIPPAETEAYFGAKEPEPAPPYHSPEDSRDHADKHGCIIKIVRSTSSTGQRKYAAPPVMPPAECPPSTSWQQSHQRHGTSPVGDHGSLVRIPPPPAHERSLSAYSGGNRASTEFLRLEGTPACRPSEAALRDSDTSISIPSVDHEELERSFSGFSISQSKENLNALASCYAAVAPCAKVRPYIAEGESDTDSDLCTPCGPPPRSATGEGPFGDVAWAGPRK
smiles,measurement,setting,value
COc1cc(/C=C/C(=O)OCC(=O)Nc2c(C)n(C)n(-c3ccccc3)c2=O)ccc1OCC#N,outcome,[1],inactive
same,outcome,[2],inactive
same,outcome,[3],inactive
same,outcome,[4],inactive
same,outcome,[5],inactive
same,outcome,[6],inactive
same,outcome,[7],inactive
same,outcome,[8],inactive
same,outcome,[9],inactive
same,outcome,[10],inactive
same,activation,[11],39.5% (active)
same,outcome,[12],inactive
same,outcome,[13],inactive
same,outcome,[14],inactive
same,outcome,[15],inactive
same,outcome,[16],inactive
same,outcome,[17],inactive
CC(=O)NNC(=O)c1csc(Cc2c(Cl)sc3ccc(Cl)cc23)n1,activity increase over 3SD of controls,[18],26.3% (active)
same,activation over 3SD threshold,[19],-5%
same,"potentiation, less the hit threshold",[20],12.3% (active)
CCN(CC)CC(=O)Nc1ccccc1SCC(=O)Nc1ccsc1C(=O)OC,outcome,[1],inactive
same,outcome,[2],inactive
same,outcome,[3],inactive
same,outcome,[4],inactive
same,outcome,[5],inactive
same,outcome,[6],inactive
same,outcome,[7],inactive
same,outcome,[8],inactive
same,outcome,[9],inactive
same,outcome,[10],inactive
same,outcome,[11],inactive
same,outcome,[12],inactive
same,outcome,[13],inactive
same,outcome,[14],inactive
same,outcome,[15],inactive
same,outcome,[16],inactive
same,outcome,[17],inactive
CC(=O)Cn1ncc(N2CCOCC2)cc1=O,outcome,[1],inactive
same,outcome,[2],inactive
same,outcome,[3],inactive
same,outcome,[4],inactive
same,outcome,[5],inactive
same,outcome,[6],inactive
same,outcome,[7],inactive
same,outcome,[8],inactive
same,outcome,[9],inactive
same,outcome,[10],inactive
same,outcome,[11],inactive
same,outcome,[12],inactive
same,outcome,[13],inactive
same,outcome,[14],inactive
same,outcome,[15],inactive
same,outcome,[16],inactive
same,outcome,[17],inactive
CC(=O)Cc1nsc(NC(=O)c2csc3c2CCCC3)n1,outcome,[1],inactive
same,outcome,[2],inactive
same,outcome,[3],inactive
same,outcome,[4],inactive
same,outcome,[5],inactive
same,outcome,[6],inactive
same,outcome,[7],inactive
same,outcome,[8],inactive
same,outcome,[9],inactive
same,outcome,[10],inactive
same,outcome,[11],inactive
same,outcome,[12],inactive
same,outcome,[13],inactive
same,outcome,[14],inactive
same,outcome,[15],inactive
same,outcome,[16],inactive
same,outcome,[17],inactive
Fc1ccc(Nc2ncnc3sc4c(c23)CCC4)cc1,outcome,[1],inactive
same,outcome,[2],inactive
same,potentiation,[3],22% (active)
same,outcome,[4],inactive
same,outcome,[5],inactive
same,outcome,[6],inactive
same,outcome,[7],inactive
same,outcome,[8],inactive
same,outcome,[9],inactive
same,outcome,[10],inactive
same,outcome,[11],inactive
same,outcome,[12],inactive
same,outcome,[13],inactive
same,outcome,[14],inactive
same,potentiation,[15],50% (active)
same,outcome,[16],inactive
same,outcome,[17],inactive
NC(=S)N/N=C1/CCSc2ccc3ccccc3c21,outcome,[1],inactive
same,outcome,[2],inactive
same,outcome,[3],inactive
same,potentiation,[4],25% (active)
same,outcome,[5],inactive
same,outcome,[6],inactive
same,outcome,[7],inactive
same,outcome,[8],inactive
same,outcome,[9],inactive
same,outcome,[10],inactive
same,outcome,[11],inactive
same,outcome,[12],inactive
same,outcome,[13],inactive
same,outcome,[14],inactive
same,potentiation,[15],18.7% (active)
same,outcome,[16],inactive
same,outcome,[17],inactive
Cc1cccc(NC(=O)CNC(=O)CN2C(=O)NC3(CCCCC3C)C2=O)c1C (stereo unspecified),outcome,[1],inactive
same,outcome,[2],inactive
same,outcome,[3],inactive
same,outcome,[4],inactive
same,outcome,[5],inactive
same,outcome,[6],inactive
same,outcome,[7],inactive
same,outcome,[8],inactive
same,outcome,[9],inactive
same,outcome,[10],inactive
same,outcome,[11],inactive
same,outcome,[12],inactive
same,outcome,[13],inactive
same,outcome,[14],inactive
same,outcome,[15],inactive
same,outcome,[16],inactive
same,outcome,[17],inactive
c1ccc(Nc2nc(N3CCCCC3)nc(N3CCNCC3)n2)cc1,outcome,[1],inactive
same,outcome,[2],inactive
same,outcome,[3],inactive
same,outcome,[4],inactive
same,outcome,[5],inactive
same,outcome,[6],inactive
same,outcome,[7],inactive
same,outcome,[8],inactive
same,outcome,[9],inactive
same,outcome,[10],inactive
same,outcome,[11],inactive
same,outcome,[12],inactive
same,outcome,[13],inactive
same,outcome,[14],inactive
same,potentiation,[15],44.6% (active)
same,outcome,[16],inactive
same,outcome,[17],inactive
Cc1cc(S(=O)(=O)N2CCC(N3CCCCC3)CC2)ccc1-n1cnnn1,outcome,[1],inactive
same,outcome,[2],inactive
same,potentiation,[3],11% (active)
same,potentiation,[4],11% (active)
same,outcome,[5],inactive
same,outcome,[6],inactive
same,outcome,[7],inactive
same,outcome,[8],inactive
same,outcome,[9],inactive
same,outcome,[10],inactive
same,outcome,[11],inactive
same,outcome,[12],inactive
same,outcome,[13],inactive
same,outcome,[14],inactive
same,potentiation,[15],19.1% (active)
same,outcome,[16],inactive
same,outcome,[17],inactive
COC(=O)c1ccc(COc2ccc(/C=N/Nc3nc(C)cc(=O)[nH]3)cc2)cc1,outcome,[1],inactive
same,outcome,[2],inactive
same,outcome,[3],inactive
same,outcome,[4],inactive
same,outcome,[5],inactive
same,outcome,[6],inactive
same,outcome,[7],inactive
same,outcome,[8],inactive
same,outcome,[9],inactive
same,outcome,[10],inactive
same,outcome,[11],inactive
same,outcome,[12],inactive
same,outcome,[13],inactive
same,outcome,[14],inactive
same,outcome,[15],inactive
same,outcome,[16],inactive
same,outcome,[17],inactive
O=c1oc2ccccc2c(O)c1/C=C1\C=Nc2ccccc21,outcome,[1],inactive
same,outcome,[2],inactive
same,outcome,[3],inactive
same,outcome,[4],inactive
same,outcome,[5],inactive
same,outcome,[6],inactive
same,outcome,[7],inactive
same,outcome,[8],inactive
same,outcome,[9],inactive
same,outcome,[10],inactive
same,activation,[11],32.5% (active)
same,outcome,[12],inactive
same,outcome,[13],inactive
same,outcome,[14],inactive
same,outcome,[15],inactive
same,outcome,[16],inactive
same,outcome,[17],inactive
Cc1cc2oc(C(=O)N(Cc3ccco3)C3CCS(=O)(=O)C3)cc(=O)c2cc1Cl (stereo unspecified),outcome,[1],inactive
same,outcome,[2],inactive
same,outcome,[3],inactive
same,potentiation,[4],66% (active)
same,outcome,[5],inactive
same,outcome,[6],inactive
same,outcome,[7],inactive
same,outcome,[8],inactive
same,outcome,[9],inactive
same,outcome,[10],inactive
same,outcome,[11],inactive
same,outcome,[12],inactive
same,outcome,[13],inactive
same,outcome,[14],inactive
same,potentiation,[15],70.9% (active)
same,outcome,[16],inactive
same,outcome,[17],inactive
CCC(CC)c1nnc(NC(=O)c2c(C)nn(Cc3ccccc3Cl)c2C)s1,outcome,[1],inactive
same,outcome,[2],inactive
same,outcome,[3],inactive
same,outcome,[4],inactive
same,outcome,[5],inactive
same,outcome,[6],inactive
same,outcome,[7],inactive
same,outcome,[8],inactive
same,outcome,[9],inactive
same,outcome,[10],inactive
same,outcome,[11],inactive
same,outcome,[12],inactive
same,outcome,[13],inactive
same,outcome,[14],inactive
same,potentiation,[15],36.2% (active)
same,outcome,[16],inactive
same,outcome,[17],inactive
CN1CCN(CCCNC(=O)CN2C(=O)COc3ccccc32)CC1,outcome,[1],inactive
same,outcome,[2],inactive
same,outcome,[3],inactive
same,outcome,[4],inactive
same,inhibition,[5],77% (active)
same,outcome,[6],inactive
same,outcome,[7],inactive
same,outcome,[8],inactive
same,outcome,[9],inactive
same,outcome,[10],inactive
same,outcome,[11],inactive
same,outcome,[12],inactive
same,outcome,[13],inactive
same,outcome,[14],inactive
same,outcome,[15],inactive
same,outcome,[16],inactive
same,outcome,[17],inactive
